Several values for one entry are separate records, joined by “and”; a condition that tells them apart may be missing. Equal entries are not always repeated. Structures can show the parent of a compound that is named as a salt. The whole screen tested about 5,800 compounds, of which about 620 (11%) showed activity. The sample as a whole holds a higher share of actives than the screen did. A number with no mark means an inactive call.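 Rule for the calls: active = score above a cut-off or among the top three wells of a plate; in these data no inactive exceeds 0.85.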
Tested on: primary human hepatic stellate cells (donor 1)
Experiment: scaled lipid accumulation score (0 = DMSO-like, 1 = nortriptyline-like); higher = stronger HSC inactivation (lipid re-accumulation), active = hit call of the paper
Conditions: 48 h
Protocol: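 Primary lipid accumulation screen in primary human hepatic stellate cell myofibroblasts (donor 1, passage 8) in 384-well plates. 100 nL of library compound was pin-transferred into 30 µL medium in duplicate, and cells were treated for 48 h. The 'Scaled' score combines distance from plate baseline, toxicity and reproducibility penalties, and is normalised to nortriptyline (positive) and DMSO (negative) controls on each plate. A hit is defined as scaled >0.85 or among the top 3 wells per plate.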

[1] = library stock concentration: 10 mM
[2] = library stock concentration: 8.6 mM
[3] = library stock concentration: 1 mM
[4] = library stock concentration: 80 uM
[5] = library stock concentration: 400 uM
[6] = library stock concentration: 2 mM
[7] = library stock concentration: 3.33 mM

Cc1c2ccncc2c(C)c2c1[nH]c1ccccc12 [Ellipticine]
scaled lipid accumulation score: 0.623 | scaled lipid accumulation score [1]: ≤ -0.07

CCC(N)C(O)c1ccc(O)c(O)c1 (configuration not stated) [Ethylnorepinephrine hydrochloride]
scaled lipid accumulation score [2]: ≤ 0 | scaled lipid accumulation score [1]: ≤ -0.027

NCC(O)c1cc(O)c(O)cc1F (configuration not stated) [6-Fluoronorepinephrine hydrochloride]
scaled lipid accumulation score [1]: ≤ 0

CCCCC/C=C\C/C=C\C/C=C\C/C=C\CCCC(=O)Nc1ccc(O)cc1C
scaled lipid accumulation score [3]: 0.064

CCCCCCCC/C=C\CCCCCCCC(=O)N[C@H](C)CO
scaled lipid accumulation score [3]: 0.021

COc1cc(C(O)CN)ccc1O (configuration not stated)
scaled lipid accumulation score [1]: ≤ -0.055

C=C(C)[C@@H]1CCC(C)=C[C@H]1c1c(O)cc(O)cc1CCCCC
scaled lipid accumulation score [3]: ≤ 0

CCCCC/C=C\C/C=C\C/C=C\C/C=C\CCCC(=O)N[C@@H](C)C(=O)O [N-Arachidonoyl-L-Alanine]
scaled lipid accumulation score [3]: 0.035

CCn1cnc2c(Nc3cccc(Cl)c3)nc(N[C@@H]3CCCC[C@@H]3N)nc21
scaled lipid accumulation score [4]: ≤ -0.016 | scaled lipid accumulation score [5]: ≤ -0.016 | scaled lipid accumulation score [6]: 0.503 | scaled lipid accumulation score [1]: 0.364 and 0.356

CN1CCC[C@@H]1Cc1c[nH]c2ccc(Nc3ncccc3[N+](=O)[O-])cc12
scaled lipid accumulation score [1]: ≤ 0

CC[C@]1(O)CC[C@H]2[C@@H]3CCC4=CCCC[C@@H]4[C@H]3CC[C@@]21C [Ethylestrenol]
scaled lipid accumulation score [1]: ≤ 0

CCN1C[C@]2(C)CC[C@H](O)[C@]34C1[C@@H](C[C@H]23)[C@@]1(O)C[C@H](OC)[C@H]2C[C@@H]4[C@@H]1[C@H]2O [Karakoline]
scaled lipid accumulation score: ≤ 0

C=C(C)[C@H]1CN[C@H](C(=O)O)[C@H]1CC(=O)O [Kainic acid]
scaled lipid accumulation score [1]: ≤ -0.055 and 0.031 and ≤ -0.009

C=C(C)[C@H]1CN[C@H](C(=O)O)[C@H]1CC(=O)O [(-)-(.alpha.)-Kainic Acid (hydrate)]
scaled lipid accumulation score [3]: ≤ 0

COc1cc2c(cc1OC)C(C)NCC2 (configuration not stated)
scaled lipid accumulation score: 0.537

CC[C@H]1CN2CCc3cc(OC)c(OC)cc3[C@@H]2C[C@@H]1C[C@H]1NCCc2cc(OC)c(OC)cc21 [Emetine]
scaled lipid accumulation score [1]: 0.627

CC[C@H]1CN2CCc3cc(OC)c(OC)cc3[C@@H]2C[C@@H]1C[C@H]1NCCc2cc(OC)c(OC)cc21 [Emetine dihydrochloride hydrate]
scaled lipid accumulation score [1]: 0.835

CC[C@H]1CN2CCc3cc(OC)c(OC)cc3[C@@H]2C[C@@H]1C[C@H]1NCCc2cc(OC)c(OC)cc21.Cl.Cl [Emetine dihydrochloride]
scaled lipid accumulation score: 0.98 (active)

COc1cc2c(cc1OC)C1CC(=O)C(CC(C)C)CN1CC2 (configuration not stated) [Tetrabenazine]
scaled lipid accumulation score [1]: ≤ 0 and ≤ -0.001

CC[C@H]1CN2CCc3cc(OC)c(OC)cc3C2C[C@@H]1CC1NCCc2cc(OC)c(OC)cc21.Cl.Cl (some centres not stated) [Emetine]
scaled lipid accumulation score (library stock concentration: 3.6 mM): 1.37 (active)

CC(=O)[C@H]1CC[C@H]2[C@@H]3CC[C@H]4C[C@](C)(O)CC[C@]4(C)[C@H]3CC[C@]12C [Ganaxolone]
scaled lipid accumulation score [1]: 0.134 and ≤ -0.001

CCCCCCC(=O)O[C@H]1CC[C@H]2[C@@H]3C[C@@H](O)C4=CC(=O)CC[C@]4(C)[C@H]3CC[C@]12C [6.beta.-Testosterone Enanthate]
scaled lipid accumulation score [3]: 0.05

c1ccc(/N=N/c2ccccc2)cc1 [Azobenzene]
scaled lipid accumulation score [1]: ≤ 0

CC1=C2[C@H]3OC(=O)[C@@H](C)[C@@H]3CC[C@@]2(C)C=CC1=O [alpha-Santonin]
scaled lipid accumulation score: ≤ 0

C[C@H]1CC[C@]2(NC1)O[C@H]1C[C@H]3[C@@H]4CC[C@H]5C[C@@H](O)CC[C@]5(C)[C@H]4CC[C@]3(C)[C@H]1[C@@H]2C [Tomatidine]
scaled lipid accumulation score: 0.117

C[C@H]1O[C@@H](O[C@H]2CC[C@]3(C=O)[C@H]4CC[C@]5(C)[C@@H](C6=CC(=O)OC6)CC[C@]5(O)[C@@H]4CC[C@]3(O)C2)C[C@H](O)[C@@H]1O [Helveticoside]
scaled lipid accumulation score: 0.504

C[C@]12CCC3C(CC[C@]4(O)C[C@@H](O)CC[C@]34C=O)[C@@]1(O)CCC2C1=CC(=O)OC1 (some centres not stated) [Strophanthidin]
scaled lipid accumulation score [1]: 1.12 (active)

C[C@]12CC[C@H]3[C@@H](CC[C@]4(O)C[C@@H](O)CC[C@]34C=O)[C@@]1(O)CC[C@@H]2C1=CC(=O)OC1 [Strophanthidin]
scaled lipid accumulation score: 0.887 (active)

CCN1C[C@]2(COC(=O)c3ccccc3N3C(=O)C[C@H](C)C3=O)CC[C@H](OC)[C@@]34[C@@H]5C[C@H]6[C@H](OC)[C@@H]5[C@](O)(C[C@@H]6OC)[C@](O)([C@@H](OC)[C@H]23)[C@@H]14 [Methyllycaconitine citrate]
scaled lipid accumulation score [1]: ≤ -0.006

CCC1(c2ccc(N)cc2)CCC(=O)NC1=O (racemic) [Dl-aminoglutethimide]
scaled lipid accumulation score [2]: 0.005

NC(CP(=O)(O)O)C(=O)O (configuration not stated)
scaled lipid accumulation score [1]: 0.082

CCCCCCCCCCCCCCCCOCC(COP(=O)([O-])OCC[N+](C)(C)C)OC(C)=O (stereo not drawn) [Enantio-PAF C16]
scaled lipid accumulation score [3]: 0.064

O=[N+]([O-])C=Cc1ccc2c(c1)OCO2
scaled lipid accumulation score [7]: 1.44 (active) | scaled lipid accumulation score [1]: 0.901 (active)

C=CCc1ccc2c(c1)OCO2 [Safrole]
scaled lipid accumulation score [1]: 0.109

c1cc2c(cc1[C@H]1OC[C@H]3[C@@H]1CO[C@@H]3c1ccc3c(c1)OCO3)OCO2 [Sesamin]
scaled lipid accumulation score [7]: ≤ 0 | scaled lipid accumulation score [1]: ≤ 0

O=[N+]([O-])/C=C/c1ccc2c(c1)OCO2
scaled lipid accumulation score [1]: 0.967 (active)

O=C(Oc1ccc([N+](=O)[O-])cc1)N1CCC(C(O)(c2ccc3c(c2)OCO3)c2ccc3c(c2)OCO3)CC1
scaled lipid accumulation score [7]: ≤ 0 | scaled lipid accumulation score [1]: ≤ -0.001

O=[N+]([O-])/C=C/c1ccc2c(c1)OCO2 [Syk Inhibitor III]
scaled lipid accumulation score [7]: 0.609

C=C1C/C(=C/C)C(=O)O[C@@H]2CCN3CC=C(COC(=O)[C@]1(C)O)[C@H]23 [Seneciphylline]
scaled lipid accumulation score: ≤ 0

CCCCC/C=C\C/C=C\C/C=C\C/C=C\CCCC(=O)NOCCO [oxy-Arachidonoyl Ethanolamide]
scaled lipid accumulation score [3]: 0.014

C[C@H](N)C(=O)N[C@@H](C)C(=O)N[C@@H](Cc1ccccc1)C(=O)CCl
scaled lipid accumulation score (library stock concentration: 14.7 mM): 0.708

CC(=O)O[C@@]12C[C@@H](C)[C@@]3(O)[C@@H](C=C(CO)C[C@]4(O)C(=O)C(C)=C[C@@H]34)[C@@H]1C2(C)C [Prostratin]
scaled lipid accumulation score [3]: 0.583 (active)

CCCCCCCCCCCCCC(=O)O[C@@H]1[C@@H](C)[C@@]2(O)[C@@H](C=C(CO)C[C@]3(O)C(=O)C(C)=C[C@@H]23)[C@@H]2C(C)(C)[C@]12OC(C)=O [Phorbol 12-myristate 13-acetate] [listing 1 of 2 here]
scaled lipid accumulation score [1]: ≤ 0

CCCCCCCCCCCCCC(=O)O[C@@H]1[C@@H](C)[C@@]2(O)[C@@H](C=C(CO)C[C@]3(O)C(=O)C(C)=C[C@@H]23)[C@@H]2C(C)(C)[C@]12OC(C)=O [Phorbol 12-myristate 13-acetate] [listing 2 of 2 here]
scaled lipid accumulation score (library stock concentration: 8.1 mM): 0.934 (active)

CC(=O)O[C@@H]1CC[C@@]2(C)[C@@H](CC[C@@H]3[C@@H]2CC[C@]2(C)C(=O)CC[C@@H]32)C1 [Androsterone acetate]
scaled lipid accumulation score [1]: ≤ -0.027

C=CCN1CC[C@]23c4c5ccc(O)c4O[C@H]2/C(=N/N=C2\CC[C@@]4(O)[C@H]6Cc7ccc(O)c8c7[C@@]4(CCN6CC=C)[C@H]2O8)CC[C@@]3(O)[C@H]1C5 [Naloxonazine 2HCl]
scaled lipid accumulation score (library stock concentration: 3.1 mM): 0.144

N[C@@H]1C[C@H]1c1ccccc1.N[C@H]1C[C@@H]1c1ccccc1 [Tranylcypromine sulfate]
scaled lipid accumulation score [2]: ≤ 0 | scaled lipid accumulation score [1]: ≤ 0

N[C@@H]1C[C@H]1c1ccccc1.N[C@H]1C[C@@H]1c1ccccc1 [Tranylcypromine]
scaled lipid accumulation score [4]: ≤ 0 | scaled lipid accumulation score [5]: ≤ 0 | scaled lipid accumulation score [6]: ≤ 0 | scaled lipid accumulation score [1]: ≤ 0 | scaled lipid accumulation score (library stock concentration: 15 mM): ≤ -0.003

C=C(C)[C@@H]1CCC(C)=C[C@H]1C1=C(O)C(=O)C(CCCCC)=CC1=O
scaled lipid accumulation score [3]: 0.055

CC1=C2C(=CO[C@H](C)[C@H]2C)C(O)=C(C(=O)O)C1=O [Citrinin]
scaled lipid accumulation score [1]: ≤ 0

Cn1c2cccc(=O)c-2nc2ccccc21 [Pyocyanin]
scaled lipid accumulation score [3]: ≤ 0

CC(=O)OC1CN2CCC1CC2 (configuration not stated)
scaled lipid accumulation score [1]: 0.001

CCCCC/C=C\C/C=C\C/C=C\C/C=C\CCCC(=O)NC1CC1 [Arachidonoyl Cyclopropylamide]
scaled lipid accumulation score [3]: ≤ 0

CN(C(=O)Cc1ccccc1)C(CN1CCCC1)c1ccccc1 (configuration not stated) [N-MPPP Hydrochloride]
scaled lipid accumulation score [1]: 0.172

CN(C(=O)Cc1ccc(Cl)c(Cl)c1)C(CN1CCCC1)c1cccc(OCC(=O)O)c1 (configuration not stated) [ICI 204,448 hydrochloride]
scaled lipid accumulation score [1]: 0.053

CN(C(=O)Cc1ccc(Cl)c(Cl)c1)[C@H](CN1CCCC1)c1ccccc1.Cl [ICI-199,441 hydrochloride]
scaled lipid accumulation score [1]: 1.58 (active)

CCCCCc1cc(O)c2c(c1)OC(C)(C)C1CCC(C(=O)O)=CC21 (configuration not stated) [Tetrahydrocannabinol-7-oic acid]
scaled lipid accumulation score [3]: ≤ -0.021

COc1cc(CNC(=O)CCCCCCC(C)C)c(I)cc1O
scaled lipid accumulation score [3]: ≤ 0

COc1cc2c3cc1Oc1cc(ccc1O)C[C@@H]1c4c(cc(OC)c(O)c4Oc4cccc(c4)C[C@@H]3N(C)CC2)CC[N+]1(C)C [Tubocurarine chloride pentahydrate (+)]
scaled lipid accumulation score: 0.039
